In PubChem BioAssay (NCATS):
Results filed as inconclusive are left out. Entries that show only a call come without a potency. Calls of active or inactive are those of the source. The call rests on the fitted dose curve; in most records, active means well fitted inhibition curve with a large enough effect; inconclusive means small, poorly fitted or top-dose-only effect; inactive means no such curve, though single readings can be large or run the other way.

These compounds were tested against Retinal dehydrogenase 2 (Homo sapiens) (UniProt O94788) (assay: qHTS for Inhibitors of the Aldehyde Dehydrogenase Family (ALDH1A2) Confirmation screens (AID 2061314; further: nearly all actives have a fitted effect of over 65% in size)). Details: ALDH1A2 enzyme inhibition qHTS confirmation; series mostly up to 45.9 µM.
Potency means the concentration at half of the fitted maximal effect.

SMILES | Potency
CC(=O)c1c(C)n(-c2ccc(C)cc2)c2ccc(OC(=O)COc3ccccc3)cc12 | inactive
CCOC(=O)c1c(C)n(-c2ccccc2)c2ccc(OC(=O)c3ccccc3)cc12 | inactive
O=C(CCC1CCCN(S(=O)(=O)c2ccccc2F)C1)NCCCN1CCOCC1 (stereo unspecified) | inactive
COc1ccc(-n2c(C)c(C(C)=O)c3cc(OC(=O)COc4ccccc4)ccc32)cc1 | inactive
COc1ccc(-c2nc(CCNC(=O)c3c(F)cccc3Cl)cs2)cc1 | inactive
Cc1ccc(C(=O)NCC(c2ccc3c(c2)OCO3)N2CCN(c3ccc(F)cc3)CC2)cc1 (stereo unspecified) | inactive
CSCCC(NS(=O)(=O)c1ccc2c(c1)oc(=O)n2C)C(=O)N1CCN(c2ccc(C(C)=O)cc2)CC1 (stereo unspecified) | inactive
N#Cc1ccc(-c2ccc(CNc3ccc(N4CCOCC4)cc3)cn2)cc1 | inactive
COc1ccc2c(c1)c(C(=O)CN(C)C)c(C)n2C | inactive
Cc1cc(C)cc(-c2ccc(C=O)cc2)c1 | inactive
Cc1ccc(-c2ccccc2C=O)c(C)c1 | inactive
COc1ccc(-c2nc3ccccc3c(=O)n2Cc2ccccc2)cc1CNc1ccc(NC(C)=O)cc1 | 11.3 µM (active)
Cc1cc(C)cc(-c2ccccc2C=O)c1 | inactive
COc1ccc(Cl)cc1C(=O)NCc1nnc2cc(-c3nc(C)no3)ccn12 | inactive
CCN(CC)CC(=O)c1c(C)n(C)c2ccc(OC)cc12 | inactive
CC(=O)c1c(C)n(-c2cccc(C)c2)c2ccc(OC(=O)COc3ccccc3)cc12 | inactive
O=C(Cc1ccc(F)cc1)Nc1cccc(-c2nc3cccnc3s2)c1 | inactive
Cn1sc(=O)n(Cc2ccccc2)c1=O | 8.96 µM (active)
CC(=O)N1CCN(c2ccc(NCc3ccc(Br)o3)cc2)CC1 | 12.7 µM (active)
Oc1cc2c(cc1CN1CCN(c3ncccn3)CC1)OCO2 | 2.01 µM (active)
CC(=O)N1CCN(c2ccc(NCc3ccco3)cc2)CC1 | 14.2 µM (active)
Cc1ccc(-c2cccc(C=O)c2)c(C)c1 | inactive
Cc1cccc(-c2ccccc2C=O)c1 | inactive
Cc1oc(-c2ccccc2F)nc1CS(=O)(=O)CC(=O)N1CCN(c2cccc(C(F)(F)F)c2)CC1 | inactive
O=C(Nc1ncc(Cc2ccc(C(F)(F)F)cc2)s1)c1ccc(-c2ccccc2[N+](=O)[O-])o1 | 25.2 µM (active)
Cc1cccc(C(=O)NCc2nnc3cc(-c4nc(C)no4)ccn23)c1 | inactive
